Measured values: PubChem BioAssay (NCATS)
Results filed as inconclusive are left out. Active and inactive are the calls of the source. Calls follow the shape of the dose curve; as a rule, active = well fitted curve in the direction sought with a large enough effect; inconclusive = small, poorly fitted or top-dose-only effect, or another doubt; inactive = no such curve, though single readings can be large; an effect the other way counts as inactive or inconclusive.

Legend:
[1] = NS1 protein of Zika virus - qHTS assay to identify small molecule inhibitors in human HEK 293 cells (AID 1347053); also: series mostly up to about 46 µM; nearly all actives have a fitted effect of over 55% in size
Method in brief: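 HEK 293; 20 h pre-culture, 37 C/5% CO2; cpd 1 h pre-infection; ZIKV MR766, MOI = 0.5, 24 h, 37 C; TR-FRET NS1 readout (two anti-NS1 Abs); norm. to no-virus vs infected.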

[2] = qHTS of pediatric cancer cell lines to identify multiple opportunities for drug repurposing: Primary screen for TC32 cells (AID 1347089); also: nearly all actives have a fitted effect of over 60% in size
Method in brief: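 TC32 cells, 500-1,000/well in growth medium, compound-treated 48 h at 37 °C; viability from CellTiter-Glo luminescence. Primary screen: MIPE 11-point (0.78 nM–46 µM final), NPC 8-point (0.59 nM–46 µM final); confirmatory at 11-point dilutions.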

[3] = qHTS of pediatric cancer cell lines to identify multiple opportunities for drug repurposing: Primary screen for DAOY cells (AID 1347090); also: series mostly up to about 46 µM; nearly all actives have a fitted effect of over 55% in size
Method in brief: (§1)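 Eight- or eleven-point concentration series, 48 h treatment at 37 degrees C in growth media; readout CellTiter-Glo luminescence. Potency and efficacy were taken from the concentration-response curves.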

[4] = qHTS of pediatric cancer cell lines to identify multiple opportunities for drug repurposing: Primary screen for SJ-GBM2 cells (AID 1347091)
Method in brief: as §1

[5] = qHTS of pediatric cancer cell lines to identify multiple opportunities for drug repurposing: Primary screen for A673 cells (AID 1347092); also: nearly all actives have a fitted effect of over 45% in size
Method in brief: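 A673 cells (500-1,000 cells/well) were treated 48 hours at 37 degrees C with compounds at 11-point (0.78 nM to 46 µM) or 8-point (0.59 nM to 46 µM) dilutions. Viability read by CellTiter-Glo luminescence; concentration-response curves fitted.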

[6] = qHTS of pediatric cancer cell lines to identify multiple opportunities for drug repurposing: Primary screen for SK-N-MC cells (AID 1347093); also: series mostly up to about 46 µM
Method in brief: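 Metabolically active cells were quantified by ATP-dependent luminescence (CellTiter-Glo, 15 min at room temperature) following 48 h treatment. Cells had been plated at 500-1,000 per well and settled for 5 h beforehand.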

[7] = qHTS of pediatric cancer cell lines to identify multiple opportunities for drug repurposing: Primary screen for BT-37 cells (AID 1347094); also: series mostly up to about 57 µM
Method in brief: (§2)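 Phenotypic viability qHTS, 48 h compound exposure, CellTiter-Glo luminescence read-out; multi-concentration dosing so that potency and efficacy derive directly from the primary screen's curves.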

[8] = qHTS of pediatric cancer cell lines to identify multiple opportunities for drug repurposing: Primary screen for NB-EBc1 cells (AID 1347095)
Method in brief: as §2

[9] = qHTS of pediatric cancer cell lines to identify multiple opportunities for drug repurposing: Primary screen for Saos-2 cells (AID 1347097); also: nearly all actives have a fitted effect of over 40% in size
Method in brief: as §2

[10] = qHTS of pediatric cancer cell lines to identify multiple opportunities for drug repurposing: Primary screen for SK-N-SH cells (AID 1347098);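 also: DMSO served as neutral control and bortezomib at 2.3 µM as positive control; nearly all actives have a fitted effect of over 65% in size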
Method in brief: (§3)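 Cells (500-1,000/well) rested 5 h, then received compounds for 48 h; metabolically active cells were measured by CellTiter-Glo luminescence. Final concentrations spanned up to 46 µM (MIPE, 11-point) or 0.59 nM-46 µM (NPC, 8-point) in primary screens, 11-point in follow-ups.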

[11] = qHTS of pediatric cancer cell lines to identify multiple opportunities for drug repurposing: Primary screen for NB1643 cells (AID 1347099); also: nearly all actives have a fitted effect of over 50% in size
Method in brief: as §2

[12] = qHTS of pediatric cancer cell lines to identify multiple opportunities for drug repurposing: Primary screen for LAN-5 cells (AID 1347100)
Method in brief: (§4)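 Cells (500-1,000/well) in growth media were settled 5 h at 37 degrees C, then given compounds for 48 h. Viability was read as CellTiter-Glo luminescence. Primary runs used MIPE at 11 points (0.78 nM-46 µM) and NPC at 8 points (0.59 nM-46 µM); follow-ups used 11 points.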

[13] = qHTS of pediatric cancer cell lines to identify multiple opportunities for drug repurposing: Primary screen for BT-12 cells (AID 1347101); also: nearly all actives have a fitted effect of over 25% in size
Method in brief: as §3

[14] = qHTS of pediatric cancer cell lines to identify multiple opportunities for drug repurposing: Primary screen for Rh18 cells (AID 1347102); also: nearly all actives have a fitted effect of over 65% in size
Method in brief: as §4

[15] = qHTS of pediatric cancer cell lines to identify multiple opportunities for drug repurposing: Primary screen for OHS-50 cells (AID 1347103); also: nearly all actives have a fitted effect of over 40% in size
Method in brief: as §3

[16] = qHTS of pediatric cancer cell lines to identify multiple opportunities for drug repurposing: Primary screen for RD cells (AID 1347104); also: nearly all actives have a fitted effect of over 55% in size
Method in brief: as §2

[17] = qHTS of pediatric cancer cell lines to identify multiple opportunities for drug repurposing: Primary screen for MG 63 (6-TG R) cells (AID 1347105); also: nearly all actives have a fitted effect of over 50% in size
Method in brief: as §2

[18] = qHTS of pediatric cancer cell lines to identify multiple opportunities for drug repurposing: Primary screen for control Hh wild type fibroblast cells (AID 1347106);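 also: series mostly up to about 46 µM; a drop in luminescence marks cytotoxicity and a rise apparent proliferation; nearly all actives have a fitted effect of over 55% in size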
Method in brief: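 Viability after 48 h compound treatment at 37C, 500-1,000 cells/well, read as ATP luminescence with CellTiter-Glo. Primary screens used 11-point (MIPE, 0.78 nM-46 µM) or 8-point (NPC, 0.59 nM-46 µM) final concentrations; follow-up screens used 11-point dilutions.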

[19] = qHTS of pediatric cancer cell lines to identify multiple opportunities for drug repurposing: Primary screen for Rh30 cells (AID 1347107); also: series mostly up to about 46 µM; nearly all actives have a fitted effect of over 75% in size
Method in brief: as §4

[20] = qHTS of pediatric cancer cell lines to identify multiple opportunities for drug repurposing: Primary screen for U-2 OS cells (AID 1347096); also: nearly all actives have a fitted effect of over 50% in size
Method in brief: as §4

Measured: Potency

CCN(CC)C(=O)c1cccc(C)c1
not listed: [20]
inactive: all other assays above

CC(=O)OCC(COC(C)=O)OC(C)=O
not listed: [9]
inactive: all other assays above

CC(CSC(=O)c1ccccc1)C(=O)N1C[C@@H](Sc2ccccc2)C[C@H]1C(=O)O (stereo partly specified)
not listed: [9]
inactive: all other assays above

O=C(c1ccccc1)C(O)c1ccccc1 (stereo unspecified)
not listed: [9]
inactive: all other assays above

O=C(O)c1ccccc1OP(=O)(O)O
not listed: [9] | [15]
inactive: all other assays above

C1CCN2C[C@@H]3C[C@@H](CN4CCCC[C@@H]34)[C@H]2C1
not listed: [9] | [17]
inactive: all other assays above

COC(=O)c1cccnc1
not listed: [15] | [17] | [18]
inactive: all other assays above

COC(=O)c1ccc(O)cc1
not listed: [9] | [17]
inactive: all other assays above

Nc1ccncc1N
not listed: [9] | [11]
inactive: all other assays above

Nc1ccc(C(=O)Oc2ccccc2)c(O)c1
not listed: [9] | [10] | [15] | [18]
inactive: all other assays above

OC(CCN1CCCC1)(c1ccccc1)C1CCCCC1 (stereo unspecified)
not listed: [9] | [11] | [15] | [16]
inactive: all other assays above

O=C(O)/C=C/c1ccc(Cn2ccnc2)cc1
not listed: [11] | [15]
inactive: all other assays above

O=C1c2ccccc2C(=O)C1c1ccc(Br)cc1
not listed: [9] | [11]
inactive: all other assays above

CC1(C)S[C@@H]2[C@H](NC(=O)C(C(=O)O)c3ccccc3)C(=O)N2[C@H]1C(=O)O (stereo partly specified)
not listed: [9]
inactive: all other assays above

Nc1ncnc(Nc2ccccc2)n1
not listed: [9]
inactive: all other assays above
